Each structure is given as a SMILES string. The panel holds about 83,000 compounds, 20% with a hit somewhere; the sample as a whole holds those more often.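 Each cell line was grown in a 96-well plate and treated with one concentration of compound for 48 hours. Values below 10 were considered active.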 Values without a mark were called inactive. Activity calls are given as the source filed them.

The assay concerns NCI-H322M lung. The assay can be described thus: NCI-60 one-dose screen, 48 h (100 = growth as untreated, 0 = no growth, -100 = all killed). As to conditions: 10 µM unless noted. As for the experimental part:
Growth inhibition of the NCI-H322M human Non-Small Cell Lung tumor cell line is measured as a screen for anti-cancer activity. Cells are grown in 96 well plates and exposed to the test compound for 48 hours. Compounds are tested at a single concentration, which is 10^-5 M for most compounds. The reported endpoint is percent growth (GI% or GIPRCNT), where numbers from 0 - 100% represent growth inhibition, and numbers from -100% - 0 represent cell death. For example, a value of 40 represents 60% growth inhibition. A value of 0 means no net growth occurred over the course of the experiment. A value of -40 indicates 40% of cells at the beginning of the experiment died by the end of the experiment. A value of -100 means all cells are dead at the end of the experiment.
NCI-60 Human Tumor Cell Lines Screen was performed using the standard one-dose NCI protocol, which is described in more detail at https://dtp.cancer.gov/discovery_development/nci-60/default.htm.
Compounds with GIPRCNT values below 10 were considered active. Activity score was based on GIPRCNT using the following formula: […]
Score is 0 for GIPRCNT values of 100 or above, 50 for GIPRCNT values of 0, and 100 for GIPRCNT values of -100.
As for `N#Cc1c(-c2ccc(Cl)cc2)nc2c(-c3ccccc3)c(Nc3ccccc3)nn2c1N`, the growth is 64%.

Take `C#Cc1nc(C2=C(C)C(OC(C)=O)/C(=N/OC(C)=O)C2)cs1` (stereo not given): the growth was 116%.

`Cc1nc(-c2cc3ccccc3oc2=O)ccc1C(=O)/C=C/c1ccccn1`: the growth was 86.3%.

Consider `N#Cc1c(-c2ccc(Cl)cc2)nc(SCc2ccc([N+](=O)[O-])cc2)nc1N1CCNCC1`, for which the growth was 40.5%.

Turning to `COc1ccc(/C=N/Nc2ccnc3cc(Cl)ccc23)cc1Cl`, the growth is -64.1% (active).

As for `Clc1ccc2c(NCCCN3CCOCC3)c3oc4ccccc4c3nc2c1`, the growth is 37.8%.

As to `N[C@@H](Cc1cn(-c2ccnc3ccccc23)nn1)C(=O)O`, the growth is 102%.

For `CC1=C(C)C(=O)C(Nc2ccccc2)=C(Cl)C1=O`, the growth was 99.3%.

In the case of `Cc1sc2c(c1C)c(=O)nc1c(-c3nc(-c4ccc(F)cc4)no3)n[nH]n12`, the growth is 103%.

Take `C/C(=C(/c1ccc(Cl)cc1)c1ccc(OCCN)cc1)c1ccc(C)cc1`: the growth is 103%.

On to `Cn1c(SCC(=O)c2cccs2)nc2ccccc2c1=O`, for which the growth was 102%.

As for `CCCC(=O)NC(c1ccc(N(CC)CC)cc1)c1cc(C)c2cccnc2c1O` (stereo not given), the growth was 27.8%.

For `COc1ccc(N/N=C/c2c(-c3ccc(S(C)(=O)=O)cc3)nc3ccccn23)cc1`, the growth is 50%.

Turning to `Clc1ccc2oc3c(NCCCN4CCOCC4)c4ccccc4nc3c2c1`, the growth was 21.6%.

For the compound `Cc1nc(-c2cc3ccccc3oc2=O)ccc1C(=O)/C=C/c1ccc(Cl)c(Cl)c1`, the growth was 104%.

With `COc1cc(N=Cc2sc(Nc3nccs3)nc2O)cc(OC)c1OC`, the growth is 74%.

As to `COc1ccc([C@@H]2c3[nH]c4ccccc4c3CC3C(=O)N(C4CCN(Cc5c(F)cccc5F)CC4)CC(=O)N32)c(OC)c1` (stereo not given in full), the growth is 83.4% [5.26 µM].

As to `COc1ccc(-c2csc(N/N=C/c3c(-c4ccc(S(C)(=O)=O)cc4)nc4ccccn34)n2)cc1`, the growth is 106%.

Turning to `CCN(CC)c1ccc(C=O)c(OCc2cn(CC(=O)Nc3ccc(Cl)cc3)nn2)c1`, the growth is 94.9%.

As for `N#Cc1nc(-c2ccccc2)oc1S(=O)(=O)N1CCN(CCc2ccccn2)CC1`, the growth was 95.6%.

On to `NS(=O)(=O)c1cccc(Nc2nc(SCC(=O)c3ccc([N+](=O)[O-])cc3)nc3ccccc23)c1`, for which the growth is 82.7%.

As for `COc1cc(/C=C/C(=O)c2ccc(F)cc2)ccc1Oc1nc(NCCO)nc(N2CCOCC2)n1`, the growth was 97.4%.

Regarding `O=C(N/N=C/c1ccc(Cl)s1)c1[nH]c2ccc(Br)cc2c1-c1ccccc1`, the growth was 49.4%.

For the compound `Clc1ccc2oc3c(NCCCn4ccnc4)c4ccccc4nc3c2c1`, the growth was 41.5%.

On to `CC1=C(C)C(=O)C(Nc2cccc(C(F)(F)F)c2)=C(Cl)C1=O`, for which the growth was 101%.

As to `COc1cc(/C=C/C(=O)c2ccc(Cl)cc2)ccc1Oc1nc(NCCO)nc(N2CCOCC2)n1`, the growth was 95.8%.

`O=C1Nc2cc(Cl)ccc2/C1=C\c1ccc(OCc2ccc(Br)cc2F)cc1`: the growth is -23.8% (active).

Consider `Nc1cc(-c2c[nH]c3ccc(F)cc23)nc2cc(-c3c[nH]c4ccc(F)cc34)nn12`, for which the growth is 94.1%.

For `COc1cc(/C=C/C(=O)c2cc(OC)c(OC)c(OC)c2)ccc1OCc1ccc(F)cc1`, the growth was 49.7%.

As for `COc1ccc(NC2=CC(=O)C(C)=C(C)C2=O)cc1`, the growth was 103%.

For the compound `CCN1C(=S)N(CC)C2C1NN=C1SC(c3ccccc3)=CC(=O)N12` (stereo not given), the growth is 110%.

On to `Clc1ccc2c(NCCCn3ccnc3)c3oc4ccccc4c3nc2c1`, for which the growth is 40.7%.

As to `CSc1ccc2c(c1)N(C(=O)/C(C#N)=C/c1c[nH]c3ccccc13)c1ccccc1S2`, the growth is 86.1%.

On to `CNC(=O)c1cc(-c2ccc(NC(=O)Nc3ccc(N4CCN(C)CC4)c(C(F)(F)F)c3)cc2)nc2cccnc12`, for which the growth was -78.4% (active).

As for `COc1cc(/C=C/C(=O)c2ccc(C)cc2)ccc1Oc1nc(NCCO)nc(N2CCOCC2)n1`, the growth was 102%.

As for `C#C[C@]1(O)CC[C@H]2[C@@H]3CC=C4c5sc(Nc6ccc(Cl)cn6)nc5CC[C@]4(C)[C@H]3CC[C@@]21C`, the growth is 82.3%.

As for `O=c1[nH]c2ccccc2cc1CSc1ccccc1Nc1nccc(-c2ccc(C(F)(F)F)cc2)n1`, the growth is 90.5%.

For `O=C(CSc1nnc(-c2ccc3nc(-c4ccc(Cl)cc4)[nH]c3c2)o1)Nc1ccc(C(=O)/C=C/c2ccc(Cl)cc2)cc1`, the growth was 95.4%.

In the case of `C#Cc1nc(C2=C(C)C(O)CC2)cs1` (stereo not given), the growth was 111%.

As for `COc1ccc(Cc2nn(CC(=O)N/N=C/c3ccc(Cl)cc3)c(=O)c3c(C)noc23)cc1`, the growth was 94.8%.

(Values after PubChem BioAssay (NCI).)
